Source: the supplement of paper PMC9446081
± gives the standard deviation of the averaged measurements.

Each compound was assayed against DNA primase (UniProt P0ABS7) (assay: relative enzymatic activity vs untreated control (fraction); higher = less inhibition). Conditions: 100 µM; incubation time: 2 h at 37 C.
Experimental: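 In vitro enzymatic inhibition assays (ProFoldin kits) for 12 purified essential E. coli enzymes or complexes, each treated with 218 active antibacterial compounds at 100 µM for 2 h at 37°C. Read-outs were fluorescence or absorbance (phosphate detection, dye binding), converted to activity via standard curves and expressed relative to untreated DMSO controls.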

Sequence of DNA primase (P0ABS7 whole entry): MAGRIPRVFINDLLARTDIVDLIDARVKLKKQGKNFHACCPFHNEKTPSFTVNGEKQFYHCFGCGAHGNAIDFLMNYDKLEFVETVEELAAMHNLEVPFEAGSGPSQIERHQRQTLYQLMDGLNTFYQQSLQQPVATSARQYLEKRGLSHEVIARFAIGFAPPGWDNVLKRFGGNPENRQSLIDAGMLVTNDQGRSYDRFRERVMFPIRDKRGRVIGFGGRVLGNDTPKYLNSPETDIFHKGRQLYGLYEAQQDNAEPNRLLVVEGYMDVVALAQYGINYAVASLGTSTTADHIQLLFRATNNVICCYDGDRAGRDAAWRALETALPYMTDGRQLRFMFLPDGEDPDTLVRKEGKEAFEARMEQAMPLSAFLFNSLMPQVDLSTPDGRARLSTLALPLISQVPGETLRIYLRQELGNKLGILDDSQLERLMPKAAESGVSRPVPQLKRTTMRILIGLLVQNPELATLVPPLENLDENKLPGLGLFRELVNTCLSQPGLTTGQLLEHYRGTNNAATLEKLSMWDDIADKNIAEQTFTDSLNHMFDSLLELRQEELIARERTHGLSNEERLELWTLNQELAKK

`Cc1cn(C2CC(N=[N+]=[N-])C(CO)O2)c(=O)[nH]c1=O` (centres undefined) and `O=c1[nH]c(=O)n(C2CC(O)C(CO)O2)cc1F` (centres undefined) are within error of each other in relative enzymatic activity: 0.692 ± 0.18 for the first, 0.657 ± 0.14 for the second.

`CCOC(=O)OC(C)OC(=O)C1N2C(=O)C(NC(=O)C(N)c3ccccc3)C2SC1(C)C.Cl` (centres undefined) and `CC1(C)S[C@@H]2[C@H](NC(=O)[C@H](NC(=O)N3CCNC3=O)c3ccccc3)C(=O)N2[C@H]1C(=O)O` are within error of each other in relative enzymatic activity: 0.841 ± 0.011 for the first, 0.864 ± 0.024 for the second.

`Cn1nnnc1SCC1=C(C(=O)[O-])N2C(=O)C(NC(=O)C(O)c3ccccc3)C2SC1.[Na+]` (centres undefined) and `Cc1cc(=O)c(C(=O)N[C@@H](C(=O)N[C@@H]2C(=O)N3C(C(=O)O)=C(CSc4nnnn4C)CS[C@H]23)c2ccc(O)cc2)c[nH]1` are within error of each other in relative enzymatic activity: 0.689 ± 0.18 for the first, 0.766 ± 0.023 for the second.

`CNC1C(OC2C(OC3C(O)C(O)C(NC(=N)N)C(O)C3NC(=N)N)OC(C)C2(O)CO)OC(CO)C(O)C1O.O=S(=O)(O)O` (centres undefined) and `NCC1OC(OC2C(N)CC(N)C(OC3OC(CO)C(O)C(N)C3O)C2O)C(N)CC1O` (centres undefined) are within error of each other in relative enzymatic activity: 0.716 ± 0.22 for the first, 0.71 ± 0.18 for the second.

`CON=C(C(=O)NC1C(=O)N2C(C(=O)OCOC(=O)C(C)(C)C)=C(C=Cc3scnc3C)CSC12)c1csc(N)n1` (centres undefined) and `CCC=C(C(=O)NC1C(=O)N2C(C(=O)OCOC(=O)C(C)(C)C)=C(COC(N)=O)CSC12)c1csc(N)n1.Cl` (centres undefined) are within error of each other in relative enzymatic activity: 0.894 ± 0.029 for the first, 0.907 ± 0.088 for the second.

`COC1(NC(=O)C(C(=O)[O-])c2ccc(O)cc2)C(=O)N2C(C(=O)[O-])=C(CSc3nnnn3C)COC21.[Na+].[Na+]` (centres undefined) and `CCN1CCN(C(=O)NC(C(=O)NC2C(=O)N3C(C(=O)O)=C(CSc4nnnn4C)CSC23)c2ccc(O)cc2)C(=O)C1=O` (centres undefined) are within error of each other in relative enzymatic activity: 0.693 ± 0.17 for the first, 0.673 ± 0.16 for the second.

`Nc1c2ccccc2nc2ccccc12` and `CC(NCCCc1cccc(C(F)(F)F)c1)c1cccc2ccccc12.Cl` (centres undefined) are within error of each other in relative enzymatic activity: 0.573 ± 0.14 for the first, 0.676 ± 0.16 for the second.

Going from `O=C1OC(=O)[C@H]2[C@@H]1[C@H]1CC[C@H]2O1` to `CC[C@H]1OC(=O)C[C@@H](O)[C@H](C)[C@@H](O[C@@H]2O[C@H](C)C[C@H](N(C)C)[C@H]2O)[C@@H](CC=O)C[C@@H](C)C(=O)/C=C/[C@]2(C)O[C@H]2[C@@H]1C`, the relative enzymatic activity rises from 0.811 ± 0.0082 to 0.854 ± 0.017.

`CC(=O)On1cc(F)c(=O)[nH]c1=O` and `CCn1cc(C(=O)O)c(=O)c2cc(F)c(N3CCNC(C)C3)c(F)c21.Cl` (centres undefined) are within error of each other in relative enzymatic activity: 0.765 ± 0.056 for the first, 0.712 ± 0.2 for the second.

`N[C@@H](C(=O)N[C@@H]1C(=O)N2C(C(=O)O)=C(Cl)CS[C@H]12)c1ccccc1` and `N[C@@H](C(=O)N[C@@H]1C(=O)N2C(C(=O)O)=C(Cl)CC[C@H]12)c1ccccc1` are within error of each other in relative enzymatic activity: 0.801 ± 0.021 for the first, 0.831 ± 0.025 for the second.

`COc1ccc(Cc2cnc(N)nc2N)cc1OC` and `COc1cc(Cc2cnc(N)nc2N)cc(OC)c1OC` are within error of each other in relative enzymatic activity: 0.74 ± 0.24 for the first, 0.685 ± 0.15 for the second.

`CN1CCN(c2c(F)cc3c(=O)c(C(=O)O)cn4c3c2OCN4C)CC1` and `O=C(O)c1cn(C2CC2)c2cc(N3CCNCC3)c(F)cc2c1=O` are within error of each other in relative enzymatic activity: 0.86 ± 0.01 for the first, 0.687 ± 0.18 for the second.

`C[C@H]1[C@H](NC(=O)/C(=N\OC(C)(C)C(=O)O)c2csc(N)n2)C(=O)N1S(=O)(=O)O` and `CO/N=C(\C(=O)N[C@@H]1C(=O)N2C(C(=O)O)=C(C)CS[C@H]12)c1csc(N)n1` are within error of each other in relative enzymatic activity: 0.8444 ± 0.0011 for the first, 0.822 ± 0.035 for the second.

`CC(N)O.Cc1cc(CC(C)CC(C)(C)C)n(O)c(=O)c1` (centres undefined) and `CC(O)C1C(=O)N2C(C(=O)O)=C(SC3CNC(C(=O)N(C)C)C3)C(C)C12` (centres undefined) are the same in relative enzymatic activity: 0.719 ± 0.22 for the first, 0.719 ± 0.22 for the second.

`COc1cc2c(cc1OC)C(=O)C(CC1CCN(Cc3ccccc3)CC1)C2.Cl` (centres undefined) and `CON=C(C(=O)NC1C(=O)N2C(C(=O)O)=C(C[N+]3(C)CCCC3)CSC12)c1csc(N)n1.[Cl-]` (centres undefined) are within error of each other in relative enzymatic activity: 0.713 ± 0.2 for the first, 0.724 ± 0.23 for the second.

Compared with `CN(C)c1ccc(O)c2c1CC1CC3C(N(C)C)C(O)=C(C(N)=O)C(=O)C3(O)C(O)=C1C2=O.Cl` (centres undefined), `CN(C)C1C(O)=C(C(N)=O)C(=O)C2(O)C(O)=C3C(=O)c4c(O)cccc4C(C)(O)C3CC12.Cl` (centres undefined) is higher in relative enzymatic activity: 0.4515 ± 0.0044 for the first, 0.711 ± 0.17 for the second.

Going from `C=C1c2cccc(O)c2C(=O)C2=C(O)C3(O)C(=O)C(C(N)=O)=C(O)C(N(C)C)C3C(O)C12.Cl` (centres undefined) to `Nc1nc(C(=CCC(=O)O)C(=O)NC2C(=O)N3C(C(=O)O)=CCSC23)cs1` (centres undefined), the relative enzymatic activity rises from 0.399 ± 0.077 to 0.682 ± 0.082.

`CO/N=C(\C(=O)N[C@@H]1C(=O)N2C(C(=O)O)=C(CSc3nnnn3C)CS[C@H]12)c1csc(N)n1` and `Cc1nnc(SCC2=C(C(=O)[O-])N3C(=O)C(NC(=O)Cn4cnnn4)C3SC2)s1.[Na+]` (centres undefined) are within error of each other in relative enzymatic activity: 0.827 ± 0.017 for the first, 0.707 ± 0.18 for the second.

`NCCONC(=O)[C@@H]1CC[C@@H]2CN1C(=O)N2OS(=O)(=O)O` and `Nc1nc(/C(=N/O)C(=O)N[C@@H]2C(=O)N3C(C(=O)O)=C(/C=C4\CCN([C@@H]5CCNC5)C4=O)CS[C@H]23)ns1` are within error of each other in relative enzymatic activity: 0.762 ± 0.033 for the first, 0.816 ± 0.035 for the second.

In the case of `NC(=O)N/N=C/c1ccc([N+](=O)[O-])o1`, the relative enzymatic activity is reported as 0.761 ± 0.072.
